PubChem BioAssay AID588726 (The Scripps Research Institute Molecular Screening Center, 2011)
Where “and” joins values, the source holds several entries; their conditions need not be identical. Equal values may be shown once. Hit rate of the full screen: of about 360,000 compounds, about 8,200 (2.3%) were called active. This is one part of a sample in which actives are shown more often than they occur. Values without a mark were called inactive. Rule as the data show it: active = inhibition above about 27%; inactive = the rest.

target: Fructose-bisphosphate aldolase (Mycobacterium tuberculosis (strain ATCC 25618 / H37Rv)) (UniProt P9WQA3); assay: M. tuberculosis aldolase activity blockers – biochemical, fluorescence, strain H37Rv, primary screen (AID 588726);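 also: 0% = vehicle and 100% = reference inhibitor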; conditions: purified M. tuberculosis FBA, fluorescence read-out, at 1 µM, stronger effect = higher value
Sequence (P9WQA3 whole entry, looked up): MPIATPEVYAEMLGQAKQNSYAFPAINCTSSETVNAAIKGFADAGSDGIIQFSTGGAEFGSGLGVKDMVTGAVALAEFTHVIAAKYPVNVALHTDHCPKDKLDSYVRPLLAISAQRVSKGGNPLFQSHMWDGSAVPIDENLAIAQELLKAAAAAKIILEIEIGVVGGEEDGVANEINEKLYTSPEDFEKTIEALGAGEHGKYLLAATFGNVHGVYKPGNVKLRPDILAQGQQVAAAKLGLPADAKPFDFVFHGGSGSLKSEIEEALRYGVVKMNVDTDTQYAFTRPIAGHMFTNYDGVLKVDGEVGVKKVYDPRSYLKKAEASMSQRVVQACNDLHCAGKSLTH

| SMILES | inhibition |
| --- | --- |
| COc1ccc(CCNC(=O)c2cc3sccc3n2C)cc1OC | 6.99% |
| COC(=O)c1cn(C(=O)c2ccc(Cl)cc2)c2ccccc12 | -0.26% |
| CCCCn1c(O)c(N=NC(=O)Cn2c(C(F)(F)F)nc3ccccc32)c2ccccc21 | 3.68% |
| COc1ccc(C2CC(c3cccs3)=Nc3ccccc3S2)cc1OC (stereo unspecified) | 6.74% |
| O=c1cc(-c2ccccc2)[nH]c2cc(F)ccc12 | 5.51% |
| COc1cc(C(=O)NCc2nnc(SCC(=O)Nc3nc4ccc(C)cc4s3)o2)cc(OC)c1OC | 1.7% |
| Cc1cc(=O)oc2cc(OC(C)C(=O)NCCc3ccc(S(N)(=O)=O)cc3)ccc12 (stereo unspecified) | 20.4% |
| COc1ccc(-c2nc(CS(=O)CC(=O)NCc3ccccn3)c(C)o2)cc1 (stereo unspecified) | 4.79% |
| O=C(NNC(=S)NC1CC2CCC1C2)c1ccc(Cl)cc1 (stereo unspecified) | -1.27% |
| CCn1c(=O)cc(SCC(=O)NCCC2=CCCCC2)c2ccccc21 | 6.21% |
| CCCN1CCN(C(=O)Cn2ncc3ccccc32)CC1 | 2.25% |
| C=C(C)Cn1c(C)cc(C)c(S(=O)(=O)c2ccccc2C)c1=O | -0.53% |
| CCCC(C)n1[nH]c(=O)c2c(C)cc(C)nc21 (stereo unspecified) | 4.12% |
| Cc1nc(-c2ccc(Cl)cc2)sc1C1(C)CC(c2ccc(Br)cc2)=NO1 (stereo unspecified) | -1.45% |
| COCCNS(=O)(=O)c1cc(Br)ccc1OC | 0.54% |
| O=C(OCC(=O)N1CCCCCC1)c1ccc(Br)c(S(=O)(=O)N2CCOCC2)c1 | -1.57% |
| CCCCc1nc(NCc2ccccc2)c(C#N)c2c1CCCC2 | 0.15% |
| CN(C)CCCNC(=O)c1ccc2[nH]c3ccccc3c2c1 | 34.9% (active) |
| O=C(NC1CCCC1)C(c1c(F)cccc1Cl)N(C(=O)c1csnn1)C1CC1 (stereo unspecified) | -1.18% |
| CC(=O)c1sc2nc(SCC(=O)N3CCCCC3)[nH]c(=O)c2c1C | 30.5% (active) |
| COc1cc2[nH]c(=O)n(CCC(=O)NC3CCN(Cc4ccccc4)CC3)c(=O)c2cc1OC | 5.35% |
| CCCCNC(=O)c1ccc(-n2c(=S)[nH]c3ccccc3c2=O)cc1 | -2.52% |
| COc1cc(OC)cc(-c2c(-c3cccs3)c3cc(-c4ccc(OC)nc4)ccc3n2C)c1 | 1.28% |

| SMILES | inhibition |
| --- | --- |
| COc1ccc2c(c1)CCc1cn3ncc(C#N)c3nc1-2 | 522% [above what the read-out allows, likely interference] (active) |
| COc1ccc2ccn(C)c2c1 | 0% |
| CN(C)C(=O)c1cccn(Cc2cccc(C(F)(F)F)c2)c1=O | 0.45% |
| Cc1ccccc1OCC(=O)NNC(=O)c1ccc(-n2cncn2)c([N+](=O)[O-])c1 | -1.97% |
| N#CCCN1CCN(S(=O)(=O)c2ccc(S(=O)(=O)NC3CC3)cc2)CC1 | -0.2% |
| Cc1noc(C)c1CCC(=O)O | 1.72% |
| Cc1ccc(N(CC(=O)NC2CCCCC2)C(=O)CCCC(=O)Nc2ccccn2)c(C)c1 | 3.51% |
| O=C1CCc2cc(S(=O)(=O)Nc3ccc(C(F)(F)F)cc3)cc3c2N1CC3 | 6.49% |
| Cc1c(CN2CCCCC2)c(O)n(CCO)c(=O)c1C#N | 2.47% |
| COc1ccc2c(c1)c1nc3n(c(=O)c1n2CC(=O)Nc1ccccc1)CCS3 | 8.41% |
| CCCCc1nc(NCCN)c(C#N)c2c1CSC(C)(C)C2 | 5.12% |
| CCCCn1c(N)c(N(Cc2ccccc2OC)C(=O)COc2cc(C)ccc2Cl)c(=O)[nH]c1=O | 1.47% |
| Cc1ccc(Cn2cc(C(=O)NN)c(=O)c3ccc(F)cc32)cc1 | -0.43% |
| C[C@@H]1CN([C@@H](C)CO)C(=O)CCCn2nncc2CO[C@@H]1CN(C)S(=O)(=O)c1ccc(-c2ccccc2)cc1 | -2.99% |
| O=C(COc1ccc2oc3c(c2c1)CCCC3)Nc1ccccn1 | 1.77% |
| COc1nc(N=C(N)N)nc2c(C)cccc12 | 32.9% (active) |
| Cc1cc2nc(C(F)(F)F)cc(-c3cccs3)n2n1 | 9.4% |
| Cc1ccc2nc(-c3ccco3)c(Cc3cccc(Cl)c3)n2c1 | 30.3% (active) |
| Cc1nc(COc2cc3oc(=O)cc(C)c3cc2Cl)cs1 | 27.6% (active) |
| CC(C)(C)NS(=O)(=O)NC(=O)C1=C(N2CCCC2)COC1=O | -4.63% |
| COc1ccc2c(c1OC)C(=O)N(c1ncn[nH]1)C2 | 31.1% (active) |
| Cc1cc(=O)n2[nH]c(-c3cccc(Cl)c3)cc2n1 | 32.4% (active) |
| Cn1c(=O)n(C)c(=O)n(CC(=O)N2CCCCC2)c1=O | -2.14% |

| SMILES | inhibition |
| --- | --- |
| COCC(C)OC(=O)c1c(N)n(CCCN2CCOCC2)c2nc3ccccc3nc12 (stereo unspecified) | 104% (active) |
| Cc1ccc(N2C(=O)CC(N3CCSCC3)C2=O)c(C)c1 (stereo unspecified) | 3.11% |
| C=CCn1c(P(C)(=O)O)nc2ccccc21 | 1.11% and 4.28% |
| O=C(CNC(=O)OCc1ccccc1)Oc1cc2oc(=O)cc(-c3ccccc3)c2cc1Cl | 36.7% (active) |
| C/C(=N\NC(=S)NC(C)C)c1ccc(C(C)(C)C)cc1 | 2.12% |
| O=C(Nc1ccc(F)cc1)c1cccnc1N1CCOCC1 | 1.16% |
| C[C@H](O)[C@@H]1C(=O)N2CCc3ccc(N4CCOCC4)cc3[C@@H]2C[C@@H]1N(C)C(=O)C(C)(C)C | 7.29% |
| CCc1nc2c(OCCc3cccc(OC)c3)cccn2c1N(C)C(=O)c1ccc(C)cc1 | 1.14% |
| O=C(Nc1ccc(Cl)cc1)C1Cc2c(-c3ccc4c(c3)OCO4)ccnc2O1 (stereo unspecified) | 26.8% |
| Cc1nc2ccccc2n1CC(O)c1ccccc1 (stereo unspecified) | -0.66% |
| COc1ccc(C2C(C#N)=C(N)N(c3ncn[nH]3)C3=C2C(=O)CCC3)cc1 (stereo unspecified) | 3.59% |
| COCCNC(=O)c1ccc2nc(Cc3ccc(OC)c(OC)c3)oc2c1 | 2.67% |
| Cc1ccc(C)c(Cn2cnc3c(oc4ccccc43)c2=O)c1 | -1.54% |
| Cc1ccc(S(=O)(=O)N2CCN(C(=O)COC(=O)c3c(C)cc(C)cc3C)CC2)c(C)c1 | -1.2% |
| O=C(COc1cc2oc(=O)c3c(c2cc1Cl)CCC3)NCCCN1CCOCC1 | 6.36% |
| CCc1cc(=O)oc2cc(C)cc(OC(C)C(=O)O)c12 (stereo unspecified) | 176% (active) |
| CCCCc1cc(=O)oc2cc(C)cc(OCc3nn[nH]n3)c12 | 183% (active) |
| COc1cccc(C(=O)OCc2cc(=O)oc3c(C)c(C)ccc23)c1OC | 2.59% |
| COc1cc(OC)cc(-c2c(-c3ccc(F)cc3)c3cc(-c4ccc5cc[nH]c5c4)ccc3n2C)c1 | 26.4% |
| Cc1ccc(C(=O)OCC(=O)Nc2ccc(Cl)cn2)cc1S(=O)(=O)N1CCOCC1 | -2.24% |
| O=C1NC2(CCCCC2)N=C1c1ccccc1 | 1.74% |
| COCCCn1c(SCC(=O)NC2CCCC2)nnc1-c1ccccc1 | -5.58% |
| CCOC(=O)c1cnc2sccn2c1=O | 20.1% |

| SMILES | inhibition |
| --- | --- |
| O=C(O)c1cccnc1Sc1ncnc2sc3c(c12)CCC3 | 53.6% (active) |
| S=c1[nH]nc(Nc2ccccc2)s1 | 3.65% |
| CC(C)(C)Nc1c(-c2cccs2)nc2ccccn12 | 76.1% (active) |
| CC(CN1CCOCC1)OC(=O)c1ccc(C(C)(C)C)cc1 (stereo unspecified) | -5.4% |
| COc1ccc(Cc2nnnn2CC(=O)O)cc1 | 0.07% |
| C=CCNC(=O)C1CC2c3ccccc3C1c1ccccc12 (stereo unspecified) | -1.94% |
| CCSc1nc(=S)n(CC)c(C)c1C(C)=O | -0.42% |
| O=C(NCc1ccco1)c1ccc([N+](=O)[O-])cc1Cl | 3.22% |
| COc1cc(C2NC(=O)NC(c3ccccc3)=C2C(C)=O)c(Br)cc1OCC(N)=O (stereo unspecified) | 1.26% |
| COC(=O)COc1ccc2c(=O)c(Oc3ccccc3Br)coc2c1 | -0.49% |
| Fc1ccc(CSc2nnc(-c3cc4c(s3)-c3ccccc3CC4)o2)cc1 | 154% (active) |
| Cc1nc2nc(SCC(=O)Nc3cccc(F)c3)[nH]c2cc1Br | -2.16% |
| CCOC(=O)C1CN(S(=O)(=O)c2ccc(OC)cc2)c2cc(Cl)ccc2O1 (stereo unspecified) | 2.59% |
| Cc1cccc(C)c1NC(=O)C1CCCN1C(=O)OC(C)(C)C (stereo unspecified) | -0.82% |
| O=C1C=C(c2ccccc2)CCC1 | 3.76% |
| CCOC(=O)c1cc(=O)c2ccc(OCc3ccccc3)cc2o1 | 2.55% |
| COc1ccc(NC(=O)CSc2nnc(C3CC3)n2C)cc1S(=O)(=O)N1CCCCC1 | -1.4% |
| CN(CC(=O)NCCc1ccccn1)S(=O)(=O)c1ccc(Cl)cc1 | -1.58% |
| O=C(Cn1nnc(-c2ccc3c(c2)OCO3)n1)NCc1ccco1 | 1.83% |
| COc1ccccc1C(=O)Nc1ccc(OCc2nnc3c4ccccc4c(C)nn23)cc1 | 1.57% |
| CSc1ncnc2c1ncn2CC(=O)C1CCC2C3CCC4=CC(=O)CCC4(C)C3CCC12C (stereo unspecified) | -0.85% |
| COc1cccc(N2CC(NC(=O)c3ccc4ccccc4c3)CC2=O)c1 (stereo unspecified) | 1.83% |
